About 670 (0.34%) of roughly 200,000 compounds were called active. Rule as the data show it: active = activation above about 22%; inactive = the rest. Many of the other results were omitted from the sample, so actives are more common in it than they were.

These results are taken from PubChem BioAssay AID1032 (The Scripps Research Institute Molecular Screening Center, 2008).

For this assay, the target named is Peroxisome proliferator-activated receptor gamma (Homo sapiens) (UniProt P37231). In words: agonists of PPARg-SRC-2 recruitment, primary screen, biochemical, HTS (AID 1032).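 Also: 0% = vehicle and 100% = reference agonist.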 As to conditions: PPARgamma LBD-SRC-2 recruitment, at 8 µM, hits give high values.
Peroxisome proliferator-activated receptor gamma (Homo sapiens), sequence (P37231 whole entry, looked up, the tested form may be a part): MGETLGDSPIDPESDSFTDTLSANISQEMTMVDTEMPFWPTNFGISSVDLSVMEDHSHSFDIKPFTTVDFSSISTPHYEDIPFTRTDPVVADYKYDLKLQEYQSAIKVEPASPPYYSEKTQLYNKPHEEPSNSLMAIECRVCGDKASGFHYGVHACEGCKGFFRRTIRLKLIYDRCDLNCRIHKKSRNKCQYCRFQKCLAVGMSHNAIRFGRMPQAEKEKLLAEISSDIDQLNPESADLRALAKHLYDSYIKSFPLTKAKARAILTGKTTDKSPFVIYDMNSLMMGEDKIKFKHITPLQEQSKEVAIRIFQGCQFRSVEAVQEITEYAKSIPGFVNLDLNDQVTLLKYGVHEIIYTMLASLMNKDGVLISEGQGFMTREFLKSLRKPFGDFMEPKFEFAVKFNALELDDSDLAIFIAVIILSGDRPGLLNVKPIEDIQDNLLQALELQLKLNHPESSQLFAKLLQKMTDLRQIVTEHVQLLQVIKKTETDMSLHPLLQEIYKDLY
Turning to `COc1cc(-n2c(=S)[nH]c3ccc(C)cc3c2=O)c(Cl)cc1Cl`, the activation is 24.8% (active).

With `O=C1NC(=O)N(c2ccccc2)C(=O)/C1=C/c1ccc([N+](=O)[O-])s1`, the activation is 0.92% (inactive).

For the compound `Cc1cccc2c(CCN)c[nH]c12`, the activation is 0.78% (inactive).

Turning to `CN(C)/C=C(\C=[N+](C)C)c1[nH]ncc1[N+](=O)[O-]`, the activation is 3.67% (inactive).

Turning to `Cc1ccsc1C(=O)C1CCCN(Cc2ccc(O)cc2)C1` (stereo not given), the activation was 4.16% (inactive).

Turning to `CSC1=NP(=S)(SC)N(C)c2nc3n(c21)CCC3` (stereo not given), the activation was 76.2% (active).

For `CCN1CCN(c2ccc([N+](=O)[O-])cc2C#N)CC1`, the activation is 6.97% (inactive).

Turning to `COc1ccc(CN2C(=O)NC(=O)/C(=C\c3ccc(OC)c(OC)c3OC)C2=O)cc1`, the activation was 11% (inactive).

As for `CC(C)CN1CCN(Cc2ccccc2C(F)(F)F)CC1CCO` (stereo not given), the activation was -9.41% (inactive).

In the case of `O=C(Cc1ccccc1[N+](=O)[O-])N1CCN(Cc2ccc3c(c2)OCO3)CC1`, the activation is 0.02% (inactive).
